Laboratory results published in PubChem BioAssay (NCI).
Where “and” joins values, the source holds several entries; their conditions need not be identical. Identical values can stand only once. Compounds without any hit were thinned out: in the full panel of roughly 83,000, 20% have a hit.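 Each cell line was grown in a 96-well plate and treated with one concentration of compound for 48 hours. Values below 10 were considered active.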 Calls of active or inactive are those of the source.

Legend:
Assay in all cases: NCI-60 one-dose screen, 48 h (100 = growth as untreated, 0 = no growth, -100 = all killed)
Details in all cases: 10 µM
T-47D breast = tested on: T-47D breast
MDA-MB-435 melanoma = tested on: MDA-MB-435 melanoma
SW-620 colon = tested on: SW-620 colon
MCF7 breast = tested on: MCF7 breast
HCT-116 colon = tested on: HCT-116 colon
HCC-2998 colon = tested on: HCC-2998 colon
KM12 colon = tested on: KM12 colon

## Cc1nc(N=C(N)N)nc2ccc3ccccc3c12
T-47D breast
  growth: -10.6% (active)
MDA-MB-435 melanoma
  growth: -4.72% (active)
SW-620 colon
  growth: 9.65% (active)
MCF7 breast
  growth: -18.1% (active)
HCT-116 colon
  growth: 5.64% (active)
HCC-2998 colon
  growth: 13.3% (inactive)
KM12 colon
  growth: -9.2% (active)

## NNc1ccc2ccccc2c1
T-47D breast
  growth: 70.2% (inactive) and 98.5% (inactive)
MDA-MB-435 melanoma
  growth: 98.8% (inactive) and 103% (inactive)
SW-620 colon
  growth: 96.1% (inactive)
MCF7 breast
  growth: 74.8% (inactive) and 80.2% (inactive)
HCT-116 colon
  growth: 102% (inactive) and 90.2% (inactive)
HCC-2998 colon
  growth: 98% (inactive)
KM12 colon
  growth: 74.3% (inactive) and 98.7% (inactive)

## CCO/C=C1\SC(=S)N(c2cccc(O)c2)C1=O
T-47D breast
  growth: 87.4% (inactive)
MDA-MB-435 melanoma
  growth: 102% (inactive)
SW-620 colon
  growth: 112% (inactive)
MCF7 breast
  growth: 84.1% (inactive)
HCT-116 colon
  growth: 96.9% (inactive)
HCC-2998 colon
  growth: 111% (inactive)
KM12 colon
  growth: 97.2% (inactive)

## OCC1OC(n2cnc3c(=S)nc[nH]c32)C(O)C1O (stereo unspecified)
T-47D breast
  growth: 100% (inactive) and 57.7% (inactive)
MDA-MB-435 melanoma
  growth: 106% (inactive) and 35.3% (inactive)
SW-620 colon
  growth: 104% (inactive) and 76.6% (inactive)
MCF7 breast
  growth: 108% (inactive) and 20.9% (inactive)
HCT-116 colon
  growth: 117% (inactive) and 39.8% (inactive)
HCC-2998 colon
  growth: 100% (inactive) and 45.5% (inactive)
KM12 colon
  growth: 108% (inactive) and 60.4% (inactive)

## Nc1ccc2cc3ccc(N)cc3nc2c1
T-47D breast
  growth: 102% (inactive) and 2.81% (active)
MDA-MB-435 melanoma
  growth: 103% (inactive) and 23.4% (inactive)
SW-620 colon
  growth: 103% (inactive) and 10.5% (inactive)
MCF7 breast
  growth: 111% (inactive) and -21.7% (active)
HCT-116 colon
  growth: 109% (inactive) and 3.02% (active)
HCC-2998 colon
  growth: 110% (inactive) and 16.7% (inactive)
KM12 colon
  growth: 121% (inactive) and 9.1% (active)

## C[n+]1c2cc(N)ccc2cc2ccc(N)cc21
T-47D breast
  growth: -14.1% (active) and -9.22% (active) and -15% (active)
SW-620 colon
  growth: 2.1% (active) [middle of 4 runs]
MCF7 breast
  growth: -3.9% (active) [middle of 4 runs]

## COc1ccc(CC(=O)c2ccc(O)cc2O)cc1
T-47D breast
  growth: 182% (inactive)
MDA-MB-435 melanoma
  growth: 115% (inactive)
SW-620 colon
  growth: 111% (inactive)
MCF7 breast
  growth: 108% (inactive)
HCT-116 colon
  growth: 96.6% (inactive)
HCC-2998 colon
  growth: 107% (inactive)
KM12 colon
  growth: 122% (inactive)

## CCCCCCCCCCCC[N+](C)(C)Cc1ccccc1
T-47D breast
  growth: 14.2% (inactive)
MDA-MB-435 melanoma
  growth: 11.7% (inactive)
SW-620 colon
  growth: 45.2% (inactive)
MCF7 breast
  growth: 15.1% (inactive)
HCT-116 colon
  growth: 21.5% (inactive)
HCC-2998 colon
  growth: 17.8% (inactive)
KM12 colon
  growth: -63.7% (active)

## Cc1cc(NS(=O)(=O)c2ccc(N=Nc3cc(N=Nc4ccc(S(=O)(=O)Nc5cc(C)nc(C)n5)cc4)c4c(NC(=O)C(Cl)Cl)cccc4c3OC(=O)C(Cl)Cl)cc2)nc(C)n1 (tested in a mixture with another compound)
T-47D breast
  growth: 101% (inactive) and 87.1% (inactive)
MDA-MB-435 melanoma
  growth: 101% (inactive) and 111% (inactive)
SW-620 colon
  growth: 122% (inactive) and 104% (inactive)
MCF7 breast
  growth: 94.4% (inactive) and 78% (inactive)
HCT-116 colon
  growth: 105% (inactive) and 95.2% (inactive)
HCC-2998 colon
  growth: 107% (inactive) and 111% (inactive)
KM12 colon
  growth: 107% (inactive) and 106% (inactive)

## CC(C)(C)CC(C)(C)c1ccc(OCCO)cc1
T-47D breast
  growth: 105% (inactive)
MDA-MB-435 melanoma
  growth: 115% (inactive)
SW-620 colon
  growth: 109% (inactive)
MCF7 breast
  growth: 137% (inactive)
HCT-116 colon
  growth: 102% (inactive)
HCC-2998 colon
  growth: 110% (inactive)
KM12 colon
  growth: 99.4% (inactive)

## OCC(O)C(O)C(O)C(/C=N/Nc1ccccc1)=N/Nc1ccccc1 (stereo unspecified)
T-47D breast
  growth: 57.9% (inactive)
MDA-MB-435 melanoma
  growth: 78% (inactive)
SW-620 colon
  growth: 88.3% (inactive)
MCF7 breast
  growth: 88.3% (inactive)
HCT-116 colon
  growth: 84.4% (inactive)
HCC-2998 colon
  growth: 84.2% (inactive)
KM12 colon
  growth: 75.1% (inactive)

## CCCC1CCC(=C2C(=O)CCC2=O)O1 (stereo unspecified)
T-47D breast
  growth: 87.8% (inactive) and 110% (inactive)
MDA-MB-435 melanoma
  growth: 94.8% (inactive) and 95.4% (inactive)
SW-620 colon
  growth: 105% (inactive)
MCF7 breast
  growth: 91.9% (inactive) and 118% (inactive)
HCT-116 colon
  growth: 91.9% (inactive) and 107% (inactive)
HCC-2998 colon
  growth: 104% (inactive) and 99.1% (inactive)
KM12 colon
  growth: 105% (inactive) and 108% (inactive)

## CCC(C)(C)c1cc(O)c(C(C)(C)CC)cc1O
T-47D breast
  growth: 60.3% (inactive)
MDA-MB-435 melanoma
  growth: 27.7% (inactive)
SW-620 colon
  growth: 31.8% (inactive)
MCF7 breast
  growth: 18.4% (inactive)
HCT-116 colon
  growth: 16.6% (inactive)
KM12 colon
  growth: 55.3% (inactive)

## CC(=O)Nc1cc(C)ccc1C
T-47D breast
  growth: 107% (inactive)
MDA-MB-435 melanoma
  growth: 102% (inactive)
SW-620 colon
  growth: 96.4% (inactive)
MCF7 breast
  growth: 105% (inactive)
HCT-116 colon
  growth: 96.9% (inactive)
HCC-2998 colon
  growth: 100% (inactive)
KM12 colon
  growth: 97.4% (inactive)

## NC1=C(Cl)C(=O)c2ccccc2C1=O
T-47D breast
  growth: 86.8% (inactive)
MDA-MB-435 melanoma
  growth: -87.5% (active)
SW-620 colon
  growth: 86.8% (inactive)
MCF7 breast
  growth: 48.3% (inactive)
HCT-116 colon
  growth: 54.4% (inactive)
HCC-2998 colon
  growth: 101% (inactive)
KM12 colon
  growth: 65.3% (inactive)

## CC(=O)OCC(OC(C)=O)C(OC(C)=O)C(OC(C)=O)C(OC(C)=O)C(/C=N/Nc1ccccc1)=N/Nc1ccccc1 (stereo unspecified)
MDA-MB-435 melanoma
  growth: 65.6% (inactive)
SW-620 colon
  growth: 49.7% (inactive)
MCF7 breast
  growth: 44.1% (inactive)
HCT-116 colon
  growth: 64.1% (inactive)
HCC-2998 colon
  growth: 91.2% (inactive)
KM12 colon
  growth: 45.3% (inactive)
